# Inconclusive results are not listed. Unmarked numbers belong to inactive results. The source made the active and inactive calls. The call rests on the fitted dose curve; in most records, active means well fitted inhibition curve with a large enough effect; inconclusive means small, poorly fitted or top-dose-only effect; inactive means no such curve, though single readings can be large or run the other way.
# Test: Confirmation assay for measurement of the activity of small molecule inhibitors on Zika virus induced Caspase-3 activity in human astrocytoma cells
# Settings: SNB-19 ZIKV-induced caspase-3/7, luminescence, 6 h; series mostly up to 46.1 µM; activity change, negative = inhibition: at the top concentration
# Summary of the method: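 SNB-19, 250 cells/well, cultured 16-20 h; cpd 1 h pre-incubation; ZIKV 2 FFU/cell, 6 h, 37 C/5% CO2; Caspase-Glo 3/7 30 min RT; luminescence; normalized vs uninfected/infected controls.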
Structure (SMILES),Potency,"activity change, negative = inhibition [%]"
Cc1cc(O)c2c(c1)C(=O)c1cc(O)cc(O)c1C2=O,4.89 µM (active),
CC(C)c1ccc2oc3nc(N)c(C(=O)O)cc3c(=O)c2c1,1.95 µM (active),
CC(C)OC(=O)CCCC=CC[C@@H]1[C@H](C=C[C@@H](O)COc2cccc(C(F)(F)F)c2)[C@H](O)C[C@@H]1O,,16.3
CC1=C(CO)C(=O)O[C@@H]([C@@H](C)[C@H]2CC[C@H]3[C@@H]4C[C@H]5O[C@]56[C@@H](O)C=CC(=O)[C@]6(C)[C@@H]4CC[C@]23C)C1,,-1.09
C=CCCCCCCCCC(=O)O,,-5.82
NC(=O)c1cccc2[nH]c(-c3ccc([C@H]4CCCN4)cc3F)nc12,17.3 µM (active),
O=C(Nc1ccc(C(=O)O)c(O)c1)c1ccccc1,6.15 µM (active),
O=C1c2ccccc2C(=O)c2c(NCCc3ccc(O)cc3)ccc(NCCc3ccc(O)cc3)c21,,-30.1
OCc1ccc(-c2ccc(-c3ccc(CO)s3)o2)s1,0.218 µM (active),
COc1ccc(-c2cc(=S)ss2)cc1,15.5 µM (active),
COCCn1c2c([n+](Cc3cnccn3)c1C)C(=O)c1ccccc1C2=O,4.89 µM (active),
O=C(O)Cc1ccc(-c2ccccc2)cc1,,-25.3
O=C(O)c1cccc(-c2noc(-c3ccccc3F)n2)c1,3.46 µM (active),
CN1CC(=O)N2C(Cc3c([nH]c4ccccc34)[C@H]2c2ccc3c(c2)OCO3)C1=O (some centres undefined),,1.76
CC(C(=O)O)c1ccc(C(=O)c2ccccc2)s1 (centres undefined),8.69 µM (active),
Cc1ccc(O)c(N=Nc2ccccc2)n1,5.48 µM (active),
Nc1ccc2c(c1)CN1C(=O)c3ccccc3C1=N2,3.37 µM (active),
CS(=O)(=O)c1ccc(-c2cn3ccccc3n2)cc1,4.35 µM (active),
Cc1[nH]c(C=C2C(=O)Nc3ccccc32)c(C)c1CCC(=O)O,,0.798
COc1ccc2nc(NC(=O)Nc3ccccc3)sc2c1,21.8 µM (active),

Structure (SMILES),Potency,"activity change, negative = inhibition [%]"
CN(C)c1ccc(/C=C2\C(=O)Nc3ccccc32)cc1,10.9 µM (active),
CC[C@@]1(O)C[C@H](O[C@H]2C[C@H](N(C)C)[C@H](O[C@H]3C[C@H](O)[C@H](O[C@H]4CCC(=O)[C@H](C)O4)[C@H](C)O3)[C@H](C)O2)c2c(cc3c(c2O)C(=O)c2c(O)cccc2C3=O)[C@@H]1C(=O)OC,,-13.4
CC(C)Oc1ccc2c(=O)c(-c3ccccc3)coc2c1,12.3 µM (active),
CC(C)(C)COc1ccc(-n2cc(C(=O)O)cn2)cc1C#N,25.1 µM (active),
NC1CCC(Nc2nc(Nc3ccc(C(=O)N4CCCCC4)cc3)c3ncn(-c4cccc(F)c4)c3n2)CC1 (centres undefined),,99.3
Cc1ccc2c(n1)Oc1ccc(C(C)C(=O)OCC(=O)N(C)C)cc1C2 (centres undefined),10.9 µM (active),
COc1cccc(-c2ccc(NC(=O)C3=C(C(=O)O)CCC3)c(F)c2)c1,3.46 µM (active),
CC=CC[C@@H](C)C(=O)[C@H]1C(=O)N[C@@H](C(C)C)C(=O)N(C)CC(=O)N(C)[C@@H](CC(C)C)C(=O)N[C@@H](C(C)C)C(=O)N(C)[C@@H](CC(C)C)C(=O)N[C@@H](C)C(=O)N[C@H](C)C(=O)N(C)[C@@H](CC(C)C)C(=O)N(C)[C@@H](CC(C)C)C(=O)N(C)[C@@H](C(C)C)C(=O)N1C,,9.07
CC(C(=O)O)c1ccc(-c2ccccc2)c(F)c1 (centres undefined),,-11.9
O=C(CS)Nc1ccccc1,,11.3
c1ccc(CCNc2nc(-c3ccccc3)cs2)cc1,15.5 µM (active),
Oc1ccc(/C=C/c2cc(O)cc(O)c2)cc1,13.8 µM (active),
COc1ccnc2c1CCCCC2S(=O)c1nc2ccccc2[nH]1 (centres undefined),,-5.51
Cc1nc(-c2ccc(OCC(C)C)c(C#N)c2)sc1C(=O)O,2.45 µM (active),
O=S(=O)(O)c1ccc2nc(-c3ccccc3)[nH]c2c1,1.73 µM (active),
CCN1CCC(n2cc(CNc3cc(Cl)c4ncc(C#N)c(Nc5ccc(F)c(Cl)c5)c4c3)nn2)CC1,,1.61
CC(=O)Nc1ccc([C@H](C)C(=O)Nc2ncc(C(C)C)s2)cc1,9.75 µM (active),
O=C(C=CC=Cc1ccc2c(c1)OCO2)N1CCCCC1,19.5 µM (active),
NC(N)=NN=C(/C=C/c1ccc([N+](=O)[O-])o1)/C=C/c1ccc([N+](=O)[O-])o1,,-27.2

# From PubChem BioAssay AID1224853 (National Center for Advancing Translational Sciences (NCATS), 2016)
